The values that follow come from PubChem BioAssay (NCATS).

The nature of experiment [1]: Quantitative High-Throughput drug screen in 47 multiple myeloma cell lines against the NCATS MIPE library collection: PE2_PLB cell viability assay (AID 1919869). Also: nearly all actives have a fitted effect of over 35% in size. A digest of the protocol: (§1)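 500 cells/well per myeloma line exposed to pinned MIPE 4.0 compounds for 48 h at 37 °C, 5% CO2. Viability read as ATP by CellTiter-Glo luminescence, normalised to DMSO-only (100%) and media-only (0%) wells.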

Experiment [2] is described as follows: Quantitative High-Throughput drug screen in 47 multiple myeloma cell lines against the NCATS MIPE library collection: RPMI8226_ATCC cell viability assay (AID 1919871). Also: nearly all actives have a fitted effect of over 30% in size. A digest of the protocol: as §1
A short description of experiment [3]: Quantitative High-Throughput drug screen in 47 multiple myeloma cell lines against the NCATS MIPE library collection: KMS28BM_JCRB cell viability assay (AID 1919874). Also: nearly all actives have a fitted effect of over 35% in size. In short, it runs like this: as §1
Experiment [4] is described as follows: Quantitative High-Throughput drug screen in 47 multiple myeloma cell lines against the NCATS MIPE library collection: XG1_PLB cell viability assay (AID 1919866). Also: nearly all actives have a fitted effect of over 35% in size. A digest of the protocol:
as §1

Experiment [5] can be described thus: Quantitative High-Throughput drug screen in 47 multiple myeloma cell lines against the NCATS MIPE library collection: PCM6_Riken cell viability assay (AID 1919870). Also: nearly all actives have a fitted effect of over 30% in size. In short, it runs like this: as §1
Experiment [6] in a line: Quantitative High-Throughput drug screen in 47 multiple myeloma cell lines against the NCATS MIPE library collection: OPM2_DSMZ cell viability assay (AID 1919872). Also: nearly all actives have a fitted effect of over 30% in size. A digest of the protocol: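 CellTiter-Glo luminescence (ATP) after 48 h compound exposure, 37C/5% CO2; 500 cells/well; MIPE 4.0 approved/investigational drugs pinned in; DMSO = 100%, media only = 0% viability.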

A short description of experiment [7]: Quantitative High-Throughput drug screen in 47 multiple myeloma cell lines against the NCATS MIPE library collection: VP6_DJ cell viability assay (AID 1919867). Also: nearly all actives have a fitted effect of over 40% in size. A digest of the protocol:
as §1

The nature of experiment [8]: Quantitative High-Throughput drug screen in 47 multiple myeloma cell lines against the NCATS MIPE library collection: XG6_PLB cell viability assay (AID 1919865). Also: nearly all actives have a fitted effect of over 40% in size. A digest of the protocol:
as §1

A short description of experiment [9]: Quantitative High-Throughput drug screen in 47 multiple myeloma cell lines against the NCATS MIPE library collection: KMS11_JCRBsus cell viability assay (AID 1919873). Also: nearly all actives have a fitted effect of over 50% in size. In short, it runs like this: as §1
A short description of experiment [10]: Quantitative High-Throughput drug screen in 47 multiple myeloma cell lines against the NCATS MIPE library collection: UTMC2_PLB cell viability assay (AID 1919868). Also: nearly all actives have a fitted effect of over 55% in size. In short, it runs like this:
as §1

Structures are written as SMILES. Inconclusive results are not listed. Unmarked numbers belong to inactive results. Activity calls are given as the source filed them. Calls follow the shape of the dose curve; as a rule, active = well fitted cell-killing curve with a large enough effect; inconclusive = small, poorly fitted or top-dose-only effect, or effect the other way; inactive = no such curve, though single readings can be large or run the other way.
Potency is read from the fitted curve at half-maximal effect.

Take `CN(C)CCC=C1c2ccccc2C=Cc2ccccc21`: the Potency result in experiment [1] is “inactive”. Further, the figures for the Potency in experiment [2] and in experiment [3] were 6.62 µM (active) and 3.72 µM (active), respectively.
As to `COc1ccccc1OCCNCC(O)COc1cccc2[nH]c3ccccc3c12` (configuration not stated), the Potency in [4] was 18.7 µM (active); in experiment [5] it was 16.6 µM (active). Besides, the Potency result in [1] and in [6] was “inactive” each time.
`Cc1ccc(-c2cc(C(F)(F)F)nn2-c2ccc(S(N)(=O)=O)cc2)cc1`: the Potency result in experiment [1] is “inactive”.
For the molecule `O=c1c(-c2ccc(O)cc2)coc2cc(O)cc(O)c12`, the results for the Potency in experiment [7], in [5] and in experiment [2] were 5.9 µM (active), 7.43 µM (active) and 20.9 µM (active), respectively. For the same molecule, the Potency result in experiment [1], in experiment [6] and in experiment [3] was “inactive” throughout.
`C[C@@H]1CC(=O)NN=C1c1ccc(NN=C(C#N)C#N)cc1`: the Potency in experiment [8] is 23.5 µM (active); in experiment [4], 18.7 µM (active); in experiment [7] it was 18.7 µM (active); in experiment [1], 14.8 µM (active); in experiment [5] it was 18.7 µM (active); in [2], 20.9 µM (active). Besides, the Potency in [9] is 16.6 µM (active); in experiment [3], 23.5 µM (active).
In the case of `CC(C)(C)C(=O)Oc1ccc(S(=O)(=O)Nc2ccccc2C(=O)NCC(=O)O)cc1`, the Potency entry in experiment [2], in experiment [6], in experiment [9] and in experiment [3] was “inactive” throughout.
For the molecule `COC(=O)Nc1nc2ccc(C(=O)c3cccs3)cc2[nH]1`, the Potency is 0.0209 µM (active) in experiment [10], 0.0235 µM (active) in experiment [1], 0.526 µM (active) in experiment [2] and 0.0118 µM (active) in experiment [6]. Further, the Potency result in experiment [3] is “inactive”.
In the case of `Cc1cnc(C(=O)NCCc2ccc(S(=O)(=O)NC(=O)NC3CCCCC3)cc2)cn1`, the Potency is 20.9 µM (active) in experiment [4], 14.8 µM (active) in [1], 16.6 µM (active) in experiment [5] and 16.6 µM (active) in experiment [2].
As for `N[C@@H](Cc1c[nH]c2ccc(O)cc12)C(=O)O`, the Potency entry in [4], in [9] and in experiment [3] was “inactive” in each case. The Potency in [7] was 16.6 µM (active); in experiment [2] it was 1.05 µM (active).
As for `NCCCCCC(=O)O`, the Potency result in [8], in experiment [4], in [10], in [1], in [5] and in experiment [2] was “inactive” in each case. Moreover, the Potency entry in experiment [9] and in [3] was “inactive” throughout.
Take `Nc1c2c(nc3ccccc13)CCCC2`: the Potency entry in experiment [8], in [4], in [1], in [5] and in [9] was “inactive” in each case. For the same molecule, the Potency is 1.32 µM (active) in [2] and 16.6 µM (active) in [3].
`Nc1nnc(-c2cccc(Cl)c2Cl)c(N)n1`: the Potency in experiment [8] was 9.35 µM (active); in experiment [4], 16.6 µM (active). Moreover, the Potency entry in [10], in experiment [2], in experiment [9] and in [3] was “inactive” in each case.
`CS(=O)(=O)Nc1ccc([N+](=O)[O-])cc1Oc1ccccc1`: the Potency entry in experiment [8], in [4], in experiment [7], in [5] and in experiment [3] was “inactive” each time. Further, the Potency in [2] was 16.6 µM (active).
For `CN1C2CCC1CC(OC(=O)C(CO)c1ccccc1)C2` (configuration not stated), the Potency result in [8], in [4], in [10], in experiment [1], in experiment [5] and in [2] was “inactive” throughout. For the same molecule, the Potency result in [6], in experiment [9] and in [3] was “inactive” in each case.
Turning to `NS(=O)(=O)c1cc2c(cc1Cl)NCNS2(=O)=O`, the Potency in experiment [4] was 7.43 µM (active). Besides, the Potency result in experiment [2] and in experiment [9] was “inactive” throughout.
For `COc1cc2nc(N3CCN(C(=O)C4COc5ccccc5O4)CC3)nc(N)c2cc1OC` (configuration not stated), the Potency was 20.9 µM (active) in experiment [8]; 29.6 µM (active) in experiment [4]; 18.7 µM (active) in [1]; 20.9 µM (active) in experiment [5]; 16.6 µM (active) in [2]; 18.7 µM (active) in experiment [9]. Besides, the Potency in experiment [3] was 16.6 µM (active). In addition, the Potency entry in experiment [6] was “inactive”.
In the case of `Clc1ccc2c(c1)C(N1CCNCC1)=Nc1ccccc1O2`, the Potency entry in [8], in experiment [4] and in experiment [6] was “inactive” throughout.
As for `CN1CCN2c3ccccc3Cc3ccccc3C2C1` (configuration not stated), the Potency in experiment [8] is 10.5 µM (active); in experiment [4], 18.7 µM (active); in experiment [7], 3.72 µM (active); in experiment [9], 23.5 µM (active); in [3], 23.5 µM (active). Further, in experiment [10], the Potency result was “inactive”.
`CC(C)Cc1ccc(C(C)C(=O)O)cc1` (configuration not stated): the Potency in [8] is 6.45 µM (active). For the same molecule, the Potency entry in [4], in experiment [10], in [1], in experiment [2] and in experiment [9] was “inactive” in each case.
For the molecule `Clc1ccc2nsnc2c1NC1=NCCN1`, the Potency entry in experiment [8], in [4], in experiment [7], in experiment [10], in experiment [5] and in [9] was “inactive” throughout. In [3], the Potency result is “inactive”.
Turning to `CC1(C)O[C@H]2CC(=O)OC[C@]23[C@H]2CC[C@@]4(C)[C@H](c5ccoc5)OC(=O)[C@H]5O[C@]54[C@]2(C)C(=O)C[C@@H]13`, the Potency entry in experiment [8], in experiment [4], in [1], in experiment [2], in [6] and in experiment [9] was “inactive” in each case. Further, the Potency result in [3] was “inactive”.
As for `CCOC(=O)c1ncn2c1CN(C)C(=O)c1cc(F)ccc1-2`, the Potency result in experiment [8], in experiment [4], in experiment [1], in experiment [5] and in [3] was “inactive” throughout. In addition, in experiment [2], the Potency was 2.64 µM (active).
